Data from PubChem BioAssay (EPA / NIEHS).
The source made the active and inactive calls. Rule for the calls: active = hit-call score of the fitted dose curve at least 0.9, where 1 is the maximum; inactive = score below 0.9.

Tests used:
[1] = APR_HepG2_P-H2AX_72hr: Apredica 72-hour HepG2 Assay for H2AX Phosphorylation (AID 2282916); conditions: imaging, actives raise or lower the signal;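 note: phospho-histone H2A.x immunostain intensity per cell marking DNA damage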
Procedure, shortened: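 Phospho-H2A.x imaging endpoint in HepG2 after 72 hr compound exposure (0.39–200 uM, duplicate wells). Activity derived by bidirectional curve fitting with DMSO as baseline.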

[2] = APR_HepG2_MitoMembPot_72hr: Apredica 72-hour HepG2 Assay for Mitochondrial Membrane Potential (AID 2282917); conditions: imaging, actives raise or lower the signal
Procedure, shortened: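 Membrane potential read by MitoTracker Red CMXRos (250 nM, 30 min, pre-fixation) fluorescence imaging of HepG2 after 72 hr exposure. Ten concentrations, 0.39–200 uM, duplicate wells, 0.5% DMSO; fitted in both directions against DMSO baseline.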

[3] = APR_HepG2_MitoticArrest_72hr: Apredica 72-hour HepG2 Assay for Mitotic Arrest (AID 2282918); conditions: high-content imaging, actives raise or lower the signal
Procedure, shortened: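 High-content imaging of fixed human HepG2 cells after 72 h compound exposure (0.39–200 uM, duplicates, 0.5% DMSO); mitotic arrest scored from phospho-histone H3 and nuclear Hoechst staining relative to DMSO.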

[4] = APR_HepG2_MicrotubuleCSK_72hr: Apredica 72-hour HepG2 Assay for Microtubule CSK Stabilty (AID 2282919); conditions: HepG2 microtubule cytoskeleton, high-content imaging, actives raise or lower the signal
Procedure, shortened: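 High-content imaging of alpha-tubulin staining in fixed HepG2 cells after 72 hr treatment with ten concentrations from 0.39 to 200 uM (0.5% DMSO). Fitting was bidirectional against DMSO; taxol served as positive control.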

[5] = APR_HepG2_P-H2AX_24hr: Apredica 24-hour HepG2 Assay for H2AX Phosphorylation (AID 2282920); conditions: high-content imaging, actives raise or lower the signal
Procedure, shortened: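 High-content imaging of phospho-histone H2A.x immunofluorescence, nuclei counterstained with Hoechst 33342, in fixed HepG2 cells. Compounds ran 0.39–200 uM in duplicate for 24 h, final DMSO 0.5%. Signal change fitted both directions against DMSO.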

[6] = APR_HepG2_StressKinase_72hr: Apredica 72-hour HepG2 Assay for Stress Kinase (AID 2282921); conditions: HepG2 stress kinase (phospho-c-Jun) imaging, actives raise or lower the signal
Procedure, shortened: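 Stress kinase signal reflects nuclear phospho-c-Jun staining in fixed, permeabilized cells exposed 72 h to compound at 0.39–200 uM; DMSO-normalized, fitted for increases or decreases.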

[7] = APR_HepG2_StressKinase_24hr: Apredica 24-hour HepG2 Assay for Stress Kinase (AID 2282922); conditions: HepG2 stress kinase (phospho-c-Jun) imaging, actives raise or lower the signal
Procedure, shortened: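 High-content imaging of phospho-c-Jun immunofluorescence in fixed, permeabilized HepG2 cells after 24 h dosing. Ten concentrations, 0.39 to 200 uM, run in duplicate at 0.5% v/v DMSO; gain or loss of signal versus DMSO.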

[8] = APR_HepG2_p53Act_72hr: Apredica 72-hour HepG2 Assay for p53 Activation (AID 2282923); conditions: high-content imaging, actives raise or lower the signal;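 note: average cellular p53 protein immunofluorescence intensity in HepG2 cells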
Procedure, shortened: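 Fixed-cell p53 staining (sheep primary, Cy5 secondary) measured by fluorescence imaging following 72 hr treatment at 0.39–200 uM in 0.5% DMSO; DMSO served as negative control and baseline.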

[9] = APR_HepG2_MitoMass_72hr: Apredica 72-hour HepG2 Assay for Mitochondrial Mass (AID 2282924); conditions: high-content imaging, actives raise or lower the signal;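 note: MitoTracker Red CMXRos stain intensity per cell imaged as mitochondrial mass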
Procedure, shortened: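 Readout is imaged MitoTracker Red (250 nM, 30 min, pre-fixation) signal, fitted bidirectionally against DMSO baseline. Human HepG2 liver cells received compound 0.39–200 uM in duplicate for 72 hr, final DMSO 0.5%.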

[10] = APR_HepG2_NuclearSize_72hr: Apredica 72-hour HepG2 Assay for Nuclear Size (AID 2282925); conditions: high-content imaging, actives raise or lower the signal
Procedure, shortened: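 Nuclear size was read by high-content imaging of Hoechst 33342 stain after formaldehyde fixation. Compounds ran 72 h on HepG2 at 0.39 to 200 uM, with final DMSO 0.5% v/v. Curves fitted both directions relative to DMSO control.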

Measured: AC50

CCCCCCCCCCCCCCO
active: [1] 98.6 µM | [3] 90.9 µM | [4] 114 µM | [5] 101 µM | [8] 104 µM
inactive: [2] | [6] | [7] | [9] | [10]

NC(=O)NN=Cc1ccc([N+](=O)[O-])o1
active: [3] 68.7 µM | [4] 85.4 µM | [5] 72 µM | [8] 67.3 µM
inactive: [2] | [6] | [7] | [9] | [10]

Cn1cc[nH]c1=S
inactive: [2] | [3] | [4] | [5] | [6] | [7] | [8] | [9] | [10]

COS(C)(=O)=O
inactive: [1] | [2] | [3] | [4] | [5] | [6] | [7] | [9] | [10]

C[C@]12C=CC(=O)C=C1CC[C@H]1[C@@H]3C[C@@H](O)[C@](O)(C(=O)CO)[C@@]3(C)C[C@H](O)[C@@]12F
inactive: [1] | [2] | [3] | [4] | [5] | [6] | [7] | [8] | [9] | [10]

OC(Cn1cncn1)(Cn1cncn1)c1ccc(F)cc1F
inactive: [1] | [2] | [3] | [4] | [5] | [6] | [7] | [8] | [9] | [10]

COc1cc2c(c(OC)c1OC)-c1ccc(OC)c(=O)cc1[C@@H](NC(C)=O)CC2
inactive: [2] | [9] | [10]
active: [1] 0.0815 µM | [3] 0.0391 µM | [4] 0.0628 µM | [5] 0.0797 µM | [6] 0.0456 µM | [7] 0.0391 µM

c1ccc(C(O[C@@H]2CCCN(CCc3ccc4c(c3)OCO4)C2)c2ccccc2)cc1
inactive: [2] | [4] | [7] | [10]
active: [1] 96 µM | [3] 57.8 µM | [5] 103 µM | [6] 100 µM | [8] 63.3 µM | [9] 99.7 µM

CCCCCCCCCCCCCCCCOS(=O)(=O)O
inactive: [1] | [2] | [3] | [4] | [5] | [6] | [7] | [8] | [9] | [10]

c1ccc2cc3ccccc3cc2c1
inactive: [6] | [7] | [8] | [10]
active: [1] 112 µM | [5] 107 µM

OCc1ccccc1
inactive: [1] | [2] | [3] | [4] | [5] | [6] | [7] | [9] | [10]

CNC(C)=O
inactive: [1] | [2] | [3] | [4] | [5] | [6] | [7] | [9] | [10]

CCOC(N)=O
inactive: [2] | [3] | [4] | [5] | [6] | [7] | [8] | [9] | [10]

C=CN1CCCC1=O
inactive: [2] | [3] | [4] | [5] | [6] | [7] | [8] | [9] | [10]

O=C1CN(N=Cc2ccc([N+](=O)[O-])o2)C(=O)N1
inactive: [2] | [6] | [7]
active: [1] 65.2 µM | [3] 58.3 µM | [5] 56.7 µM | [8] 46.8 µM | [9] 90.5 µM

OC(CCl)CCl
inactive: [1] | [2] | [3] | [4] | [5] | [6] | [7] | [8] | [9] | [10]

COc1cc(C(C)C)c2c(c1)S(=O)(=O)N(COc1cc(=O)n3cccc(OCCN4CCCCC4)c3n1)C2=O
active: [5] 10.7 µM
inactive: [1] | [2] | [3] | [4] | [6] | [7] | [9] | [10]

CC(C)C(=O)Nc1ccc([N+](=O)[O-])c(C(F)(F)F)c1
inactive: [2] | [6] | [7]
active: [1] 70.8 µM | [3] 61 µM | [4] 67.8 µM | [5] 91 µM | [9] 74.9 µM | [10] 111 µM

CCCCC(CC)C(=O)OCCOCCOCCOC(=O)C(CC)CCCC (stereo not drawn)
inactive: [1] | [2] | [4] | [5] | [6] | [7] | [8] | [9] | [10]
active: [3] 91.2 µM

Cc1ncc([C@@H](CCCCCCc2ccc3c(n2)NCCC3)CC(=O)O)cn1
active: [1] 0.0391 µM | [3] 0.0971 µM | [4] 0.534 µM | [5] 0.0459 µM | [10] 0.0398 µM
inactive: [2] | [6] | [7] | [9]

COCc1nnc(-c2ccc[n+]([O-])c2)n1-c1c(Cl)c(Cl)cc2[nH]c(=O)c(=O)[nH]c12
inactive: [1] | [2] | [3] | [4] | [5] | [6] | [7] | [9] | [10]

O=C(O)c1cccc(C(=O)O)c1
inactive: [1] | [5] | [6] | [7] | [10]

OCCNCCO
inactive: [1] | [2] | [3] | [4] | [5] | [6] | [7] | [9] | [10]

CCCC(CCC)C(=O)O
inactive: [1] | [2] | [3] | [4] | [5] | [6] | [7] | [9] | [10]

CC(C)CC(C)O (stereo not drawn)
inactive: [1] | [2] | [3] | [4] | [5] | [6] | [7] | [9] | [10]

CC(C)CCCCCCOC(=O)C1CCCCC1C(=O)OCCCCCCC(C)C (stereo not drawn)
inactive: [1] | [2] | [3] | [4] | [5] | [6] | [7] | [9] | [10]

CCc1cccc(CC)c1N
inactive: [1] | [2] | [3] | [4] | [5] | [6] | [7] | [8] | [9] | [10]

OCCOCCOCCO
inactive: [1] | [2] | [3] | [4] | [5] | [6] | [7] | [8] | [9] | [10]

O=C(O)c1cccc(C[C@@H]2COc3ccc(OCc4nc5cc(F)ccc5s4)cc3[C@@H]2O)c1
active: [3] 102 µM | [5] 105 µM | [6] 66.3 µM | [7] 110 µM | [8] 73.1 µM | [9] 178 µM
inactive: [2] | [4] | [10]

OC[C@H]1O[C@@](CO)(O[C@H]2O[C@H](CO)[C@@H](O)[C@H](O)[C@H]2O)[C@@H](O)[C@@H]1O
inactive: [1] | [2] | [3] | [4] | [5] | [6] | [7] | [9] | [10]

Cc1ccc(S(=O)(=O)NC(=O)NN2CCCCCC2)cc1
inactive: [1] | [2] | [3] | [4] | [5] | [6] | [7] | [9] | [10]

CC(C)c1nnc2ccc(-c3ocnc3-c3cc(F)ccc3F)cn12
inactive: [1] | [2] | [3] | [5] | [6] | [7] | [8] | [9]

O=S1(=O)CCCO1
inactive: [1] | [2] | [3] | [4] | [5] | [6] | [7] | [8] | [9] | [10]
